The nature of test [1]: cAMP Responsive Elements (CRE) small molecule antagonists, cell-based qHTS assay: qHTS cell viability counter screen (AID 2060913). Further: nearly all actives have a fitted effect of over 40% in size. The note with it: CRE-bla HEK293T viability, CellTiter-Glo luminescence, 5 h; series mostly up to 92.4 µM. The procedure, abridged:
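HEK293T CRE-bla, 2,000 cells/well, 18 h preincubation; cpd in DMSO + NKH477 0.25 uM final, 3 h 37 C/5% CO2; LiveBLAzer 2 h RT, then CellTiter-Glo 30 min RT, luminescence.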
For orientation: qHTS replaces the single test concentration by a dilution series.

Test [2] is described as follows: cAMP Responsive Elements (CRE) small molecule agonists, cell-based qHTS assay: qHTS cell viability counter screen (AID 2060914). Further: nearly all actives have a fitted effect of over 50% in size. Particulars: CRE-bla HEK293T viability, CellTiter-Glo luminescence, 5 h; series mostly up to 92.4 µM. The procedure, abridged: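 HEK 293T CRE-bla; DMEM + 10% dialyzed FBS, 25 mM HEPES; 18 h pre-incubation; compound 3 h, 37 °C/5% CO2; CellTiter-Glo added after reporter read; luminescence after 30 min RT.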

Results filed as inconclusive are left out. A number with no mark means an inactive call. Active and inactive are the calls of the source. The call rests on the fitted dose curve; in most records, active means well fitted cell-killing curve with a large enough effect in the repeat runs; inconclusive means weak or mixed curves, or effect the other way; inactive means flat fitted curve, though single readings scatter.
On the % scale 0 is the no-effect control and ±100 the full control effect.

As for `CC(C)CCCCCCCCCCCCCCC(=O)O`, the Potency result in test [1] and in test [2] was “inactive” throughout.
As to `O=C(c1ccc(O)cc1)c1ccc(O)c(O)c1O`, the Potency entry in test [1] and in test [2] was “inactive” throughout.
Consider `CCCCCCCCCCCCCCC(=O)NC(CO)CCCCCCCCCCCCCC` (stereo not given), for which the Potency entry in test [1] and in test [2] was “inactive” each time.
As to `c1ccc(CNCCNCc2ccccc2)cc1`, the Potency entry in test [1] and in test [2] was “inactive” throughout.
Consider `Cc1ccc(C(=O)c2ccc(CC(=O)O)n2C)cc1`, for which the Potency entry in test [1] and in test [2] was “inactive” in each case.
As to `C#C[C@]1(O)CC[C@H]2[C@@H]3CCc4cc(OC5CCCC5)ccc4[C@H]3CC[C@@]21C`, the Potency entry in test [1] and in test [2] was “inactive” each time.
Regarding `CC(C)C(C)(C)C(C)(C)C(C)(C)S`, the Potency result in test [1] and in test [2] was “inactive” in each case.
Regarding `CO[C@@H]1[C@@H](OC(N)=O)[C@@H](O)[C@H](Oc2ccc3c(O)c(NC(=O)c4ccc(O)c(CC=C(C)C)c4)c(=O)oc3c2C)OC1(C)C`, the Potency result in test [1] and in test [2] was “inactive” each time.
As to `Nc1ccc(Cl)c(N)c1`, the Potency result in test [1] and in test [2] was “inactive” in each case.
Regarding `CCCCCCCC(C)=O`, the Potency result in test [1] and in test [2] was “inactive” throughout.
As for `N=C(N)c1ccc(OCCCOc2ccc(C(=N)N)cc2)cc1`, the Potency entry in test [1] and in test [2] was “inactive” in each case.
Take `Cc1ccccc1C=O`: the Potency result in test [1] and in test [2] was “inactive” in each case.
Regarding `O=C(c1ccccc1)C(O)c1ccccc1` (stereo not given), the Potency entry in test [1] and in test [2] was “inactive” each time.
In the case of `COCCOCCOCCOCCOC`, the Potency result in test [1] and in test [2] was “inactive” throughout.
Regarding `c1ccc(Cc2ccccc2)cc1`, the Potency result in test [1] and in test [2] was “inactive” each time.
Consider `Cn1nnc2c(C(N)=O)ncn2c1=O`, for which the Potency result in test [1] and in test [2] was “inactive” each time.
With `COC(=O)CCCCC(=O)O`, the Potency entry in test [1] and in test [2] was “inactive” throughout.
Regarding `CC12CCC(CC1)C(C)(C)O2`, the Potency result in test [1] and in test [2] was “inactive” throughout.
`CC(C)[C@H]1CC[C@@H](C)CC1=O`: the Potency entry in test [1] and in test [2] was “inactive” each time.
Take `CCc1nccnc1CC`: in test [1], the viability change, negative = cytotoxic is 0.102% [at 18.9 µM]. In test [2], the activity change, negative = cytotoxicity is 11.2% [at 18.9 µM].

The record behind these values is PubChem BioAssay (Tox21).
